Composite z-score and z-score data for five molecules are collected here from PubChem BioAssay.

The structures appear in SMILES notation. Active and inactive are the calls of the source.

A short description of experiment [1]: small molecules captured by biotinylated probe aFSTL3 – biochemical, small-molecule microarray, fluorescence 635/667, stem cell growth factor project, primary screen (AID 1064).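 Also: measures binding of the biotinylated anti-FSTL3 antibody to printed compounds.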 Particulars: higher = more signal.
The nature of experiment [2]: binders from COS7 lysate, DM2A8 probe, primary screen, torsin A project, cell lysate, small-molecule microarray, fluorescence 635/667 (AID 1065). Particulars: higher = more signal, COS7 lysate expressing mutant human TOR1A.
The nature of experiment [3]: small molecules captured by biotinylated probe aFGF2 – biochemical, small-molecule microarray, fluorescence 635/667, stem cell growth factor project, primary screen (AID 1067).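 Also: measures binding of biotinylated aFGF2 protein to printed compounds on slides; z-score merges feature fluorescence and signal-to-noise across triplicate slides.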 Particulars: higher = more signal.
The nature of experiment [4]: small molecules captured by biotinylated probe aFGF10 – biochemical, small-molecule microarray, fluorescence 635/667, stem cell growth factor project, primary screen (AID 1071).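 Also: score merges 667 nm spot intensity and signal to noise from triplicate slides.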 Particulars: higher = more signal.
Experiment [5] has as its target Neurogenic locus notch homolog protein 2 (Homo sapiens) (UniProt Q04721). The experiment is described as follows: small molecules binding Notch2 protein – biochemical, small-molecule microarray, 635 nm fluorescence, stem cell growth factors, primary screen (AID 1073). Particulars: higher = more signal.
Experiment [6] concerns the target Pro-neuregulin-1, membrane-bound isoform (Homo sapiens) (UniProt Q02297). The experiment is described as follows: small molecules binding neuregulin-1 protein – biochemical, small-molecule microarray, fluorescence 635/667, psychiatric disease protein project, primary screen (AID 1075).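 Also: score combines 667 nm spot fluorescence with signal to noise.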 Particulars: NRG1 binding, 635 nm fluorescence, higher = more signal.
Experiment [7] has as its system Neuregulin-1 EGF-like domain. As to the kind of experiment: small molecules binding NRG1 EGF domain – biochemical, small-molecule microarray, 635 nm fluorescence, primary screen (AID 1081).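 Also: binding of the protein to compounds printed on small-molecule microarray slides.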 Particulars: higher = more signal.
Experiment [8] can be described thus: FRG1 expression reporter modulators in myotubes – cell-based, C2C12 myotubes, firefly/Renilla luciferase, luminescence, FRG1 inhibition for FSHD, primary screen (AID 1084). Particulars: FRG1 promoter luciferase, higher = more signal, called active from +8 up or from −8 down.
A short description of experiment [9]: small molecules captured by biotinylated probe aFST – biochemical, small-molecule microarray, fluorescence 635/667, stem cell growth factor project, primary screen (AID 1086).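 Also: score merges 667 nm fluorescence with signal-to-noise of each printed compound spot.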 Particulars: higher = more signal.
The nature of experiment [10]: binders of probe aHhip on microarray, primary screen, stem cell growth factor project, biochemical, small-molecule microarray, fluorescence 635/667 (AID 1087).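 Also: score merges spot fluorescence at 667nm with spot signal to noise ratio.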 Particulars: higher = more signal.
Experiment [11] deals with PRMT1 (protein arginine N-methyltransferase 1). The experiment is described as follows: small molecules binding arginine methyltransferase PRMT1 – biochemical, small-molecule microarray, 635 nm fluorescence, primary screen (AID 1088).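 Also: binding of Prmt1 protein to compounds spotted on small-molecule microarray slides.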 Particulars: higher = more signal.
A short description of experiment [12]: growth effects on S. cerevisiae YJM789 – YJM789 clinical isolate, OD600, 24 h, basal, primary screen (AID 1089).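 Also: growth of clinical yeast isolate S. cerevisiae YJM 789 seeded 1000 cells per well; test concentration not given here.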 Particulars: higher = more signal, called active from +8 up or from −8 down.
Experiment [13] in a line: S. pombe growth modifiers, basal conditions – strain 972, OD600, 24 h, no modulator, primary screen (AID 1090).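 Also: basal condition with compound alone and no growth modifier present; test concentration not given here.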 Particulars: S. pombe 972 growth, higher = more signal, called active from +8 up or from −8 down.
Experiment [14] in a line: budding yeast growth modifiers under rapamycin – strain BY4716, OD600, 96 h, primary screen (AID 1091). Also: test concentration not given here. Particulars: S. cerevisiae BY4716 + rapamycin, higher = more signal, called active from +8 up or from −8 down.
The target of experiment [15] is Torsin-1A-interacting protein 2 (Homo sapiens) (UniProt Q8NFQ8). The experiment is described as follows: small molecules binding lysate-expressed LULL1 – cell lysate, human LULL1 lysate, 635/667 nm fluorescence, primary screen (AID 1092).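 Also: probe is lysate of COS7 cells overexpressing human LULL1; score merges per-feature 667 nm fluorescence with signal-to-noise.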 Particulars: small-molecule microarray, hLULL1 lysate binding, 635 nm fluorescence; higher = more signal.
Sequence of Torsin-1A-interacting protein 2 (Homo sapiens) (Q8NFQ8 whole entry, looked up): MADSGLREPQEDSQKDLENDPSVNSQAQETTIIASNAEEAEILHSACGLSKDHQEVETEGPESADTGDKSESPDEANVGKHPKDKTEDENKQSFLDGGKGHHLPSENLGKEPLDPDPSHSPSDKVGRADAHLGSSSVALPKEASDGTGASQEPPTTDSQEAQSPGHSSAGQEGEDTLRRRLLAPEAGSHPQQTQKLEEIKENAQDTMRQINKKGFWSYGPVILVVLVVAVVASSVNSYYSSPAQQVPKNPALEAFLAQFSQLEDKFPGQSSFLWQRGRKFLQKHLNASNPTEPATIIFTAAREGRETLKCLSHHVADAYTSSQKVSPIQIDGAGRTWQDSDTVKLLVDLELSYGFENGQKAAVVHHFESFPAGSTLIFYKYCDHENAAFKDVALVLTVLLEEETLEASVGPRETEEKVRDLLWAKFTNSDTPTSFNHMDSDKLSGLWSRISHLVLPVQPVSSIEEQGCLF
Experiment [16] in a line: optical density change of DRC41 E. coli – strain DRC41, OD650, 24 h, E. coli filamentation project, primary screen (AID 1093).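 Also: MC1000 strain lacking acrAB efflux and sulA so SOS filamentation is blocked; test concentration not given here.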 Particulars: E. coli DRC41 growth, higher = more signal, called active from +8 up or from −8 down.
Experiment [17] in a line: probe aLefty2 binding to arrayed compounds – biochemical, biotinylated probe, 635/667 nm fluorescence, primary screen (AID 1094).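 Also: score merges spot fluorescence near 667 nm with spot signal-to-noise ratio.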 Particulars: small-molecule microarray, higher = more signal.
The subject of experiment [18] is Noggin (protein binding on small-molecule microarray). As to the kind of experiment: small molecules binding Noggin protein – biochemical, 635/667 nm fluorescence, primary screen (AID 1095).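 Also: score merges 667 nm feature fluorescence with signal to noise over triplicate slides.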 Particulars: 635 nm fluorescence, higher = more signal.
The target of experiment [19] is Neurogenic locus notch homolog protein 3 (Homo sapiens) (UniProt Q9UM47). The experiment is described as follows: small molecules binding NOTCH3 protein – biochemical, 635/667 nm fluorescence, primary screen (AID 1096). Particulars: small-molecule microarray, 635 nm fluorescence, higher = more signal.
Experiment [20] is described as follows: probe aEGFR binding to arrayed compounds – biochemical, biotinylated probe, 635/667 nm fluorescence, primary screen (AID 1097).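 Also: probe is a biotinylated anti-EGFR antibody binding compounds printed on slides; score combines fluorescence near 667 nm and signal to noise of each spot.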 Particulars: small-molecule microarray, higher = more signal.

Sequence of Pro-neuregulin-1, membrane-bound isoform (Homo sapiens) (Q02297 whole entry, looked up, the tested form may be a part, canonical isoform): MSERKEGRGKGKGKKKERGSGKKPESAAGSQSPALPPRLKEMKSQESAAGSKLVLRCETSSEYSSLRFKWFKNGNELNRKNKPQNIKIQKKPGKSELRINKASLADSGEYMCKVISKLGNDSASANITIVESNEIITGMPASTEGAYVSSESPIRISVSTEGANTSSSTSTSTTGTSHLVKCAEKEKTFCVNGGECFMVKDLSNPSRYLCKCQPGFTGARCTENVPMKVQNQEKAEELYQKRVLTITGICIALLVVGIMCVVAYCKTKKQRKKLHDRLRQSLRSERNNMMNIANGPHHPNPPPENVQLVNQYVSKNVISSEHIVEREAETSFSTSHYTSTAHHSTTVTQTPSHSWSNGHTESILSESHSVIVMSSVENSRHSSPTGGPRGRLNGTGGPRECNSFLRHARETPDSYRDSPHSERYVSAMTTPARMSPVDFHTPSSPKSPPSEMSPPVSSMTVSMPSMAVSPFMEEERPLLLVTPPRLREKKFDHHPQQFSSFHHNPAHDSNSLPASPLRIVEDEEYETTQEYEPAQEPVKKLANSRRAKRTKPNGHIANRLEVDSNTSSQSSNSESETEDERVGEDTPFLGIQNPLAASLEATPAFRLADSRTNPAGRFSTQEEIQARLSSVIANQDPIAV
Sequence of Neurogenic locus notch homolog protein 2 (Homo sapiens) (Q04721 whole entry, looked up, canonical isoform): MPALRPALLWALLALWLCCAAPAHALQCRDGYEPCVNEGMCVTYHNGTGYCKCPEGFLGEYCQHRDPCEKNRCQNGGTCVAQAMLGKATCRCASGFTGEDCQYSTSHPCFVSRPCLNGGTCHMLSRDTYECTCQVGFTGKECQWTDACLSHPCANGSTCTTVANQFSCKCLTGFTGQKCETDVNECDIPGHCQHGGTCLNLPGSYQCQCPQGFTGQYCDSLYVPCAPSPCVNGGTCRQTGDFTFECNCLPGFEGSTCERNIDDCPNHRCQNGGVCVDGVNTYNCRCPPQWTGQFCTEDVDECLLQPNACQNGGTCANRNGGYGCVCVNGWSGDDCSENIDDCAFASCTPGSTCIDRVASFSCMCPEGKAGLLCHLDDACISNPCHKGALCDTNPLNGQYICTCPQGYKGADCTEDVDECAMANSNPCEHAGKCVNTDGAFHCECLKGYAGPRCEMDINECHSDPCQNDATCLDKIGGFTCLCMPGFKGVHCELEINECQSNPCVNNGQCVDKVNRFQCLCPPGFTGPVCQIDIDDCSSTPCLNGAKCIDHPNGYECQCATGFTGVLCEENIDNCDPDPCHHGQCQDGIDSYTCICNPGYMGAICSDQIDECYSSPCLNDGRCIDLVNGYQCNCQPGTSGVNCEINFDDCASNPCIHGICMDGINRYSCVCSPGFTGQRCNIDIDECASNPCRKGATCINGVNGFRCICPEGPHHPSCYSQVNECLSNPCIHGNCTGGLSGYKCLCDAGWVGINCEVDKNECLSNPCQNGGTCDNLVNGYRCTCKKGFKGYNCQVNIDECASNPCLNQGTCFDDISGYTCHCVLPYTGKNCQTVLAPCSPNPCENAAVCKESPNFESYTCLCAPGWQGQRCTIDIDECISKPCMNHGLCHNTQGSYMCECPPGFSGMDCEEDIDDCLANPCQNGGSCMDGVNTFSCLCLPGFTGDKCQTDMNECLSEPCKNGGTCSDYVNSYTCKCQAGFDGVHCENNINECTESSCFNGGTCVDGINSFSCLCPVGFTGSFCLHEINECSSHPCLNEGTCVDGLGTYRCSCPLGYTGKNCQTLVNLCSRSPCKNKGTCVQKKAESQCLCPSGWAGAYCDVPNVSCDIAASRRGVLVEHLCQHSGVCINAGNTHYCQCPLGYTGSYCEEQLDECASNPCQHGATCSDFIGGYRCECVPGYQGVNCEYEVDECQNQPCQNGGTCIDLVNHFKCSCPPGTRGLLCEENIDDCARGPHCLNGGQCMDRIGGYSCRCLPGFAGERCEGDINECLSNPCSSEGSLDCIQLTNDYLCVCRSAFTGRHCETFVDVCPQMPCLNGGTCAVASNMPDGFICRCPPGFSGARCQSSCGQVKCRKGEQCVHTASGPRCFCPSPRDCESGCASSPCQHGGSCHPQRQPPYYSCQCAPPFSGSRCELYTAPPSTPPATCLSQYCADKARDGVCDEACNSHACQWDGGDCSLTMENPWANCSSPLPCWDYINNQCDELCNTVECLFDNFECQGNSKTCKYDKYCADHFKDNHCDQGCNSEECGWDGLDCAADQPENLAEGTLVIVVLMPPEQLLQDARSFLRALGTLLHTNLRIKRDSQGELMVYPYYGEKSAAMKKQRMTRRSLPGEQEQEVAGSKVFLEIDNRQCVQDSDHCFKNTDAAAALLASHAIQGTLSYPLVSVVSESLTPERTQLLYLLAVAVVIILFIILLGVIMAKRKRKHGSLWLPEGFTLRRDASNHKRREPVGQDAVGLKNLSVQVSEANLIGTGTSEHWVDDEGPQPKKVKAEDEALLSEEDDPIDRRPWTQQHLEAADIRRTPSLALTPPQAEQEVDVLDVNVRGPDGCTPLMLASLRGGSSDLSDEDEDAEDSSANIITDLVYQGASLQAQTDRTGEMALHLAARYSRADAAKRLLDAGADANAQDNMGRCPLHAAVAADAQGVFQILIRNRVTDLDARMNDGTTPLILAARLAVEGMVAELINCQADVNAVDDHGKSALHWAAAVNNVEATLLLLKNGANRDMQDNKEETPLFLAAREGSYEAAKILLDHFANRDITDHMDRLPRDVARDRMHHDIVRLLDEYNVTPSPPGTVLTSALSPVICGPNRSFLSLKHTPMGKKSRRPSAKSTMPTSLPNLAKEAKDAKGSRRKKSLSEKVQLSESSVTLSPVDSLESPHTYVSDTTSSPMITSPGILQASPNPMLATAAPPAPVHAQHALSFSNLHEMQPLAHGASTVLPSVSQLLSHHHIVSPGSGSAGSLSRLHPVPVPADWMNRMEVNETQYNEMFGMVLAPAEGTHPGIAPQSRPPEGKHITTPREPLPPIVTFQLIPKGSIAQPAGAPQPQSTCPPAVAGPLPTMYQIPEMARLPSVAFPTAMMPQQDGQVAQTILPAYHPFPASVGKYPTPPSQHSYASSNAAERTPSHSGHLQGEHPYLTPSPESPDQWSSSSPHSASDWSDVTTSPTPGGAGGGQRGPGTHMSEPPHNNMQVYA

On to `CCCNC(=O)[C@@H]1c2ccccc2C(=O)N(C(C)C)[C@H]1c1ccc(CO)cc1`, for which the composite z-score in experiment [1] was 0.277; in experiment [2] it was -0.638; in [3] it was -0.112; in experiment [4], -0.303; in [5], -0.664; in experiment [6], 1.23. For the same molecule, the composite z-score in experiment [7] is 1.2; in experiment [9] it was 0.103; in experiment [10], -0.271; in experiment [11], 0.541; in experiment [15] it was 0.618; in experiment [17], -0.0458. For the same molecule, the results for the composite z-score in experiment [18], in [19] and in [20] were -0.231, -0.421 and -0.196, respectively. Also, the z-score is -0.273 (inactive) in experiment [8]; 0.853 (inactive) in experiment [12]; 0.668 (inactive) in [13]; -0.148 (inactive) in [14]; 0.924 (inactive) in experiment [16].
Take `C=CCC(OC(C)=O)[C@@H]1[C@@H](N(Cc2cc3ccccc3o2)C(=O)c2ccc(-c3ccccc3)cc2)c2cc(OCCCO)ccc2N1C(=O)c1ccc2ccccc2c1` (stereo not given in full): the composite z-score in experiment [1] was -0.0256; in [2] it was -0.262; in [3] it was 0.0405; in experiment [4], -0.0863; in experiment [5], 0.251; in experiment [6], 0.0445. Moreover, the composite z-score in experiment [7] is -0.341; in [9] it was 0.679; in experiment [10], -0.214; in experiment [11], 0.0279; in experiment [15], 1.1; in [17], -0.0485. The results for the composite z-score in experiment [18], in experiment [19] and in [20] were 0.228, 0.391 and -0.0981, respectively. Besides, the z-score was -3.52 (inactive) in experiment [8]; 0.271 (inactive) in experiment [12]; 0.314 (inactive) in experiment [13]; 1.03 (inactive) in [14]; -0.704 (inactive) in experiment [16].
Consider `COc1cc(OC)c(C(O)C2C=CC3C(=O)N(c4ccccc4)C(=O)C3N2Nc2ccccc2)cc1Br` (stereo not given), for which the composite z-score in experiment [1] is 0.0555; in experiment [2], -0.01; in [3], 0.0393; in [4], 0.208; in experiment [5], 0.878; in [6] it was 1.66. Also, the composite z-score in experiment [7] is 0.936; in experiment [9], 0.558; in experiment [10], 0.0139; in [11], 1.2; in experiment [15], 2.53; in experiment [17], 0.167. Further, the composite z-score in [18] was 0.0401; in experiment [19] it was 0.862; in [20] it was -0.0828. Moreover, the z-score in [8] is 0.203 (inactive); in experiment [12], -0.465 (inactive); in [13] it was 1.09 (inactive); in [14] it was 0.326 (inactive); in [16], -0.604 (inactive).
Turning to `O[C@@H](Cc1ccccc1)[C@@H](/C=C/C1CC1)N(CC#Cc1ccccc1)Cc1cccc(Cl)c1`, the composite z-score in experiment [1] is 1.39; in [2], -0.393; in [3], -0.129; in [4], -1.06; in experiment [5] it was -1.32; in experiment [6], -0.34. Moreover, the composite z-score in [7] was -0.162; in experiment [9], -0.959; in [10], -0.227; in experiment [11], -0.235; in [15], -0.0561; in experiment [17] it was 0.146. Further, the composite z-score in [18] was -1.4; in [19], -1.08; in experiment [20] it was -0.398. Besides, the z-score in [8] was -0.976 (inactive); in experiment [12], 0.949 (inactive); in [13], 0.322 (inactive); in [14] it was -0.0243 (inactive); in [16], 1.37 (inactive).
For `COc1ccc([Si](C)(C)[C@@H]2[C@@H](CCO)O[C@]3(C(=O)N(Cc4ccc(N5CCCCC5=O)cc4)c4ccccc43)[C@H]2C)cc1`, the composite z-score in experiment [1] was -0.343; in experiment [2] it was 0.299; in experiment [3], 0.0344; in experiment [4] it was 0.913; in [5], 0.0177; in experiment [6] it was 0.919. Besides, the composite z-score was 1.15 in [7]; 0.203 in [9]; 0.0373 in experiment [10]; 1.53 in experiment [11]; 2.09 in [15]; -0.181 in experiment [17]. The composite z-score in [18] was 0.731; in experiment [19], 1.11; in experiment [20] it was -0.0828. Moreover, the z-score was -4.78 (inactive) in experiment [8]; -0.102 (inactive) in experiment [12]; 0.0767 (inactive) in experiment [13]; 3.05 (inactive) in experiment [14]; 1.2 (inactive) in experiment [16].
